This is a sample that favours compounds with a hit; in the whole collection about 19% have one here.
HepG2 viability = HepG2 cytotoxicity, counter-screen for TGF-b inhibitors. actives 0.76% (n = 410,000). HepG2 CAGA-GFP viability, ATP luminescence, 18 h. AID 588856. Potency, µM (top dose mostly 46.1 µM), inactives show top-dose activity change, negative = cytotoxicity, actives largely listed as cytotoxic; further: potency means the concentration at half of the fitted maximal effect
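HepG2 CAGA-GFP cells (1000/well, DMEM with 1% FBS) received compound, then TGF-beta at 500 pg/mL final, and were incubated 18 hours at 37 degrees C. Viability was read by CellTiter-Glo luminescence. Media-only wells were set as complete cell-killing and DMSO as no toxicity.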
TDP1 block = TDP1 (human) enzyme inhibition | Q9NUW8 | recombinant TDP1, AlphaScreen DNA substrate cleavage | Potency, µM (series often up to 130 µM), inactives show at the highest dose activity change, negative = inhibition, most hits filed as inhibitors | actives 0.28% (n = 350,000) | AID 485290; further: potency means the concentration at half of the fitted maximal effect; on the % scale 0 is the no-effect control and ±100 the full control effect; nearly all actives have a fitted effect of over 40% in size
Target sequence (Q9NUW8 whole entry, looked up): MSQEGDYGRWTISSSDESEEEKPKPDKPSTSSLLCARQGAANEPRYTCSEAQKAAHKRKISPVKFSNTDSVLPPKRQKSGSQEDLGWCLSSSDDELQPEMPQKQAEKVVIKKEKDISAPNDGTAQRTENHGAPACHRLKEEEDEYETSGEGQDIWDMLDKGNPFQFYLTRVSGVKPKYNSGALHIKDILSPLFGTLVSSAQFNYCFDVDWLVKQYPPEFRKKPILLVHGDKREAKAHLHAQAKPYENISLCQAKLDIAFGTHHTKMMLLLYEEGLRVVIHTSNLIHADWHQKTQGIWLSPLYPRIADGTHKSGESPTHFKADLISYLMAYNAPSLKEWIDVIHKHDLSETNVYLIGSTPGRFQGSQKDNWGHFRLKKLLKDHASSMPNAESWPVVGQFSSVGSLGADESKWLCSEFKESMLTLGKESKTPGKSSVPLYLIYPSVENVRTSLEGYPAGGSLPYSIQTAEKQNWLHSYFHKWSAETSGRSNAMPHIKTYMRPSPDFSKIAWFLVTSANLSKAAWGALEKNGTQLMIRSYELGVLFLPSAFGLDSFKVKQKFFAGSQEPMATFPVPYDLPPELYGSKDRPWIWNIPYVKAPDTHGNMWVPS
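Tdp1 1 nM final; 15 min RT w/ cpd; substrate 15 nM, 5 min; beads 10 ug/ml, 10 min; AlphaScreen read. Neg ctrl: no enzyme.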
TDP1 cell noCPT = qHTS for Inhibitors of human tyrosyl-DNA phosphodiesterase 1 (TDP1): qHTS in cells in absence of CPT; Potency, µM (series often up to 46.2 µM), without a hit: top-dose activity change, negative = growth inhibition, hits mostly inhibitors; actives 15% (n = 420,000); DT40 Tdp1-/- hTDP1 cells, no CPT, ATP luminescence, 48 h; further: potency means the concentration at half of the fitted maximal effect; on the % scale 0 is the no-effect control and ±100 the full control effect; nearly all actives have a fitted effect of over 55% in size
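Chicken DT40 Tdp1-/- cells complemented with human TDP1, screened without camptothecin (DMSO vehicle only), 400 cells/well. Compounds pin-transferred, cells incubated at 37 °C for at least 48 hr. Growth read as ATP-dependent luminescence (CellTiter-Glo, 30 min at RT).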
DT40 TDP1 CPT = DT40-hTDP1 cell growth loss with CPT. Potency, µM (highest dose often 46.2 µM), inactives show top-dose activity change, negative = growth inhibition, hits mostly inhibitors. AID 686979. actives 12% (n = 420,000). chicken DT40 Tdp1-/-;hTDP1 cells + 20 nM CPT, ATP luminescence, 48 h; further: potency means the concentration at half of the fitted maximal effect; on the % scale 0 is the no-effect control and ±100 the full control effect; nearly all actives have a fitted effect of over 55% in size
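Cell growth measured by CellTiter-Glo luminescence after a minimum 48 h, 37 C compound exposure with 20 nM CPT in Tdp1-knockout DT40 cells stably expressing hTDP1, seeded 400/well; qHTS titration format.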
TGFb inhibitor = TGF-b pathway inhibition; HepG2 CAGA-GFP TGF-b/SMAD3 reporter, GFP fluorescence, 18 h; TGF-beta stimulated, 500 pg/mL final; Potency, µM (highest dose often 46.1 µM), inactives show at the highest dose activity, negative = inhibition, most hits filed as inhibitors; actives 1.2% (n = 410,000); AID 588855; further: potency means the concentration at half of the fitted maximal effect; on the % scale 0 is the no-effect control and ±100 the full control effect; nearly all actives have a fitted effect of over 65% in size
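Inhibition was scored as loss of TGF-beta-induced (500 pg/mL final, 18 hours, 37 degrees C) GFP in HEPG2 cells carrying a CAGA-GFP reporter, in DMEM with 1% FBS. Well GFP was summed per cell; Activity was normalised to unstimulated and stimulated DMSO wells, then concentration-response fitting.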
IL-1B inflam inh = inflammasome signaling inhibition, IL-1 beta readout. THP-1 LPS/ATP IL-1B secretion, AlphaLISA, 16 h; hits give low values. activity change, % at 57.5 µM. actives 4.7% (n = 360,000). AID 743279; in the data active means activity change below about -50%; inconclusive means mostly about -30% to -49%; further: on the % scale 0 is the no-effect control and ±100 the full control effect
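THP-1 cells pretreated 1 hr with compounds (up to 57.5 uM final), then stimulated with LPS (250 ng/mL final) plus ATP (1.25 mM final); secreted IL-1B measured by AlphaLISA after 16 hr, decreased signal indicating inhibition.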
Active calls of the source: *; ? = inconclusive; . = not tested or not shown. Unless noted, the call rests on the fitted dose curve; in most records, active means well fitted curve in the direction sought with a large enough effect; inconclusive means small, poorly fitted or top-dose-only effect, or another doubt; inactive means no such curve, though single readings can be large; an effect the other way counts as inactive or inconclusive.

SMILES | HepG2 viability | TDP1 block | TDP1 cell noCPT | DT40 TDP1 CPT | TGFb inhibitor | IL-1B inflam inh
Cc1ccc2c(C)c(C(=O)N(C)C(C)c3ccncn3)oc2c1C (stereo unspecified) | -9.3% | 3.3% | -13.2% | -19.1% | -18.4% | 0.2
C=CCSc1nnc2nc3c(nn12)c1cc(C)ccc1n3CC=C | -2.8% | 2.1% | ? | 16.4µM* | 2.6% | -7.3
Cc1nn(C)c(Cl)c1S(=O)(=O)N(Cc1ccco1)c1ncnc2nc[nH]c12 | 15.2% | 1.2% | -10.2% | -8.8% | -2.4% | .
COc1ccc(NC(=O)Cn2c(=O)n(-c3cc(C)cc(C)c3)c(=O)c3oc4ccccc4c32)cc1OC | -13.4% | 5.1% | 8.2µM* | 8.2µM* | 13.4% | .
CCOC(=O)C(=CNc1ccc2c(c1)CCN2C(C)=O)C(=O)OCC | 43.0% | 0.0% | 7.31µM* | 20.6µM* | 0.0% | -8.7
C/C=C1\COC(C(=O)NC)(C(F)(F)F)C=C1C=C1CCCCC1 (stereo unspecified) | -58.7% | 2.1% | . | . | 15.8µM* | .
Cc1ccc(S(=O)(=O)N(CC(=O)NCCc2ccc(Cl)cc2)c2ccccc2C)cc1 | -22.3% | 0.6% | 13µM* | 18.4µM* | ? | .
CCCOc1ccc(CNC(=O)c2ccc(-n3c(C)cc4c3CCC(C)C4)cc2)cc1 (stereo unspecified) | -38.3% | 9.9% | ? | ? | -8.4% | .
Clc1ccccc1-c1nc(NCCN2CCOCC2)c2ccccc2n1 | . | . | -20.5% | ? | . | .
CCCCCCCCCCCC(=O)NC(C(=O)O)C(O)c1ccccc1 (stereo unspecified) | -31.0% | -1.2% | 5.6% | -0.1% | -14.6% | -18.6
Nc1ccc(/C=C/c2ccnc3ccccc23)cc1[N+](=O)[O-] | -24.9% | . | 5.01µM* | 10µM* | 17.1% | .
CCOc1ccc(C(=O)Nc2ccc3c(c2)N(C(C)=O)CCC3)cc1OCC | 5.6% | 1.2% | 20.6µM* | ? | -1.4% | .
CC(C)CC(=O)Nc1ccccc1OCc1cc(=O)n2ccccc2n1 | 3.0% | 2.7% | -18.5% | ? | -13.1% | .
CCOc1ccc(S(=O)(=O)N(CC(=O)N2CCC(C(N)=O)CC2)c2ccc(F)cc2)cc1 | 1.1% | -1.2% | 1.9% | -10.6% | 9.1% | -8.6
CCn1c(=NC(=O)CS(=O)(=O)c2ccc(F)cc2)sc2cccc(OC)c21 | -16.5% | . | 18.4µM* | 14.6µM* | 0.0% | -13.4
Cc1ccc(Cn2c(C(=O)O)c(CNCCc3cccs3)c3ccc(C)cc32)cc1 | -6.6% | 2.6% | -20.8% | ? | ? | .
Cc1cccc(-c2cc(NC=O)c3ncc(-c4cccc(C(=O)N(C)C)c4)n3c2)c1 | -32.5% | . | 16.4µM* | ? | ? | 15.6
Oc1ccc(-c2nc3ccccc3s2)c(O)c1 | 8.4% | -1.4% | -3.3% | 3.7% | -6.1% | 33.1
Cc1cccc(-n2ncc3c(NCc4cccnc4)ncnc32)c1 | -4.4% | . | ? | ? | 0.9% | -11.2
CCC1C(C#N)=C(SCC(N)=O)NC2=C1C(=O)CC(C)(C)C2 (stereo unspecified) | 0.8% | 5.6% | -20.7% | ? | -4.9% | 14.9
COc1ccc(-c2cnc3c(NC(C)=O)cc(-c4cc(F)ccc4OC)cn23)cc1OC | -27.4% | . | 5.8µM* | 5.17µM* | -13.5% | -2.0
Cc1cnc(C(=O)N2CCCC(C(=O)c3cccc(OC(C)C)c3)C2)cn1 (stereo unspecified) | 35.4% | 5.1% | -25.6% | ? | 1.3% | 10.5
